# TDP1 cell CPT = qHTS for Inhibitors of human tyrosyl-DNA phosphodiesterase 1 (TDP1): qHTS in cells in presence of CPT; hit rate 12% among 420,000; chicken DT40 Tdp1-/-;hTDP1 cells + 20 nM CPT, ATP luminescence, 48 h; Potency, µM (series often up to 46.2 µM), without a hit: at the top dose activity change, negative = growth inhibition, hits mostly inhibitors; note: potency is the fitted concentration of half-maximal effect; nearly all actives have a fitted effect of over 55% in size
#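 Chicken DT40 Tdp1-/- cells stably complemented with human TDP1 were seeded at 400 cells/well in medium containing 20 nM camptothecin, exposed to pin-transferred compounds, and grown at 37 °C for at least 48 hr. Viability was read as ATP luminescence.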
# IL-1B inflam inh = qHTS for Inhibitors of Inflammasome Signaling: IL-1-beta AlphaLISA Primary Screen | THP-1 LPS/ATP IL-1B secretion, AlphaLISA, 16 h; active compounds read low | activity change, % at 57.5 µM | hit rate 4.7% among 360,000 | AID 743279, 2014; in the data active = activity change below about -50%; inconclusive = mostly about -30% to -49%
#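 THP-1 cells pretreated 1 hr with compounds (up to 57.5 uM final), then stimulated with LPS (250 ng/mL final) plus ATP (1.25 mM final); secreted IL-1B measured by AlphaLISA after 16 hr, decreased signal indicating inhibition.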
# ELG1 DNA repair = qHTS screen for small molecules that inhibit ELG1-dependent DNA repair in human embryonic kidney (HEK293T) cells expressing luciferase-tagged ELG1; HEK293T ELG1-luciferase reporter, luminescence, 16 h; DNA damage induced by 5-fluorouridine; Potency, µM (titrated, usually from 46.1 µM), for the others: top-dose activity change, negative = inhibition, hits mostly inhibitors; hit rate 2.3% among 330,000; note: potency is the fitted concentration of half-maximal effect; nearly all actives have a fitted effect of over 55% in size
#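 Luminescence from the luciferase reporter, measured 30 min after ONE-Glo reagent at room temperature, was the read-out. Beforehand, 2,000 cells per well were exposed for 16 hr at 37 °C to 5-fluorouridine together with compound or vehicle.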
# HT1080 IDH1KD tx = qHTS for induction of synthetic lethality in tumor cells producing 2HG: qHTS for the HT-1080-IDH1KD cell line | HT-1080 IDH1 knockdown viability, ATP luminescence, 48 h | Potency, µM (doses to about 46.1 µM), for inactives: at the top dose activity, negative = toxicity, hits mostly cytotoxic | hit rate 2% among 360,000 | AID 686971, 2013;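 note: potency is the fitted concentration of half-maximal effect; 0% = DMSO wells and -100% = cell-free medium wells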
#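 Viability of IDH1-knockdown HT-1080 fibrosarcoma cells was assessed by CellTiter-Glo after 48 h at 37 °C with titrated compound; concentration-effect curves were classified by fit quality and response size.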
# TDP1 cell noCPT = qHTS for Inhibitors of human tyrosyl-DNA phosphodiesterase 1 (TDP1): qHTS in cells in absence of CPT; hit rate 15% among 420,000; AID 686978, 2013; Potency, µM (top dose mostly 46.2 µM), inactives show at the top dose activity change, negative = growth inhibition, usual class: inhibitors; DT40 Tdp1-/- hTDP1 cells, no CPT, ATP luminescence, 48 h; note: potency is the fitted concentration of half-maximal effect; nearly all actives have a fitted effect of over 55% in size
#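 Growth of hTDP1-complemented DT40 Tdp1-knockout cells is measured by ATP luminescence after at least 48 hr compound exposure at 37 °C, with DMSO substituting for the 20 nM CPT used in the parallel screen.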
# HT1080NT lethal = qHTS for induction of synthetic lethality in tumor cells producing 2HG: qHTS for the HT-1080-NT fibrosarcoma cell line; HT-1080-NT fibrosarcoma viability, CellTiter-Glo ATP luminescence, 48 h; Potency, µM (top dose mostly 46.1 µM), for inactives: top-dose activity, negative = less viability, usual class: cytotoxic; hit rate 1.6% among 360,000; AID 686970, 2013;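 note: NT is the 2HG producing partner of a matched IDH1 knockdown line; potency is the fitted concentration of half-maximal effect; 0% = DMSO-treated cells and -100% = media-only wells without cells; nearly all actives have a fitted effect of over 55% in size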
#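 HT-1080-NT fibrosarcoma cells (2HG-overproducing), 750 cells/well in RPMI with 5% FBS, dosed after 2 h and incubated 48 h at 37C. CellTiter-Glo luminescence normalized to DMSO and no-cell wells; concentration-response curves fitted and classed.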
# An asterisk follows results filed as active; ? = inconclusive; / = not tested or not shown; ! = not active in a repeat; [ ] = another dose, or the depositor's remark. Sampled rows, rich in hits. Any-hit rate of the full collection: about 19%. Unless noted, calls come from the whole dose curve; as a rule, active = well fitted curve in the direction sought with a large enough effect; inconclusive = small, poorly fitted or top-dose-only effect, or another doubt; inactive = no such curve, though single readings can be large; an effect the other way counts as inactive or inconclusive. Unless noted, % is set by controls: 0 for no effect and ±100 for the full control effect.
SMILES,TDP1 cell CPT,IL-1B inflam inh,ELG1 DNA repair,HT1080 IDH1KD tx,TDP1 cell noCPT,HT1080NT lethal
CC(CC(C)(C)N1CC1)=NNC(=O)Nc1cccc2ccccc12,3.7µM*,-17,/,0%,2.9µM*,7%
CSc1nc(C)c(Br)c(N2CC2)n1,-25%,-4,/,6%,?,2%
CC1=CC(=O)OC2CC3OC4C[C@@H](C)C5OC6CC7O[C@]8(C)C/C=C\C9OC%10CC%11OC(CC(C)C%12OCCO%12)CC(O)[C@]%11(C)OC%10CC9OC8C[C@]7(C)O[C@]6(C)CCC5OC4C[C@]3(C)OC12 (some centres not stated),29µM*,31,9%,10%,?,0%
CN(C)S(=O)(=O)c1cc(NC(=O)C[N+]23CCN(CC2)CC3)ccc1Cl,-6%,9,1%,14%,1%,16%
O=C1Nc2ccc(Br)cc2C(c2ccc(Cl)cc2)=NC1O (configuration not stated),3%,-4,0%,7%,-16%,-1%
CCN(CCCl)c1cc(CN(C)C)cc(NC(=O)c2ccc(C(=O)Nc3cc(CN(C)C)cc(N(CC)CCCl)c3)cc2)c1,0.18µM*,-94*,/,2.9µM*,0.18µM*,7.3µM*
COc1ccc2sc(-c3ccccc3OC)c(-c3ccc(OCCN4CCOCC4)cc3)c2c1,?,-9,-18%,-25%,?,-19%
Cc1ccc(N=Nc2c(O)[nH]c(=O)[nH]c2=O)cc1S(=O)(=O)Nc1ccc(Br)cc1,-13%,5,9%,?,-1%,?
COc1ccc(C(CC(C)=O)c2c(O)c3ccccc3oc2=O)cc1OC (configuration not stated),2%,-3,/,1%,-2%,1%
COc1ccc(C2=CC(c3ccc4c(c3)OCO4)c3c(c4ccccc4oc3=O)O2)cc1OC (configuration not stated),15µM*,-21,/,?,21µM*,?
CCCCN1CC(COCc2ccccc2)Oc2cccc(Oc3ccc(C(C)C)cc3)c2S1(=O)=O (configuration not stated),10µM*,27,/,0%,5.2µM*,-1%
OCCN1CCN(CC/C=C2/c3ccccc3Sc3ccc(Cl)cc32)CC1,?,?,11%,?,23µM*,?
Cc1ccc2c(Cl)cc(Cl)c(O)c2n1,2.9µM*!,-94*,/,8.2µM*,3.3µM*!,-24%
CCOC(=O)N1CCC(NC(=O)CCc2nc(C3=CCN(C)CC3)no2)CC1,-9%,-63*!,0%,17%,-10%,7%
CC(=NCC1CCCO1)c1c(O)n(-c2ccccc2C)c(=O)[nH]c1=O (configuration not stated),-3%,-5,4%,-6%,-17%,-2%
COc1ccccc1-n1c(-c2ccccc2)nc2ccccc2c1=O,16µM*,12,-9%,-15%,?,-10%
C[C@H]1[C@@H](OS(=O)(=O)O)C[C@@H]2C[C@H]([C@@H](O)c3cc(=O)[nH]c(=O)[nH]3)NC3=NC[C@H]1N32,2.3µM*,-23,/,/,3.7µM*,2.1µM*
CC1CCOC(=O)C=CC=CC(=O)OC2CC3OC4C5OC5(C)C(O)CC4(COC(=O)C1O)C2(C)C31CO1 (configuration not stated),0.15µM*,-104*,/,/,0.15µM*,?
COc1ccc(-n2c(/C=C/c3cccc(F)c3)nc3ccccc3c2=O)c(OC)c1,13µM*,7,?,3%,?,5%
CCOC(=O)C(C(=O)OCC)C(Nc1ccc(Br)cc1)c1ccccc1 (configuration not stated),29µM*,-71*,-14%,13µM*,?,?
O=C1C2C3CCC(O3)C2C(=O)N1CCO (configuration not stated),15%,-6,0%,11%,8%,-4%
N#CC1=C(N)Oc2c(c(=O)sc3ccccc23)C1c1ccncc1 (configuration not stated),?,27,-7%,21µM*,?,?
CCC1(CCC(C)C)C(=O)NC(=S)NC1=O,7%,10,/,11%,-5%,5%
Cc1ccc(-n2c(/C=C/c3ccccc3)nc3ccccc3c2=O)cc1Cl,?,/,/,/,23µM*,/
O=c1c2ccccc2nc(-c2ccccc2)n1-c1ccccc1O,?,45,-16%,-18%,?,-17%
SMILES,TDP1 cell CPT,IL-1B inflam inh,ELG1 DNA repair,HT1080 IDH1KD tx,TDP1 cell noCPT,HT1080NT lethal
Cc1ccc(CNC(=O)CCCn2c(=O)c3sccc3n(CC(=O)Nc3c(C)cccc3C)c2=O)cc1,-2%,/,/,/,-16%,/
Cc1ccc(NC(=O)c2snnc2C)cc1Cl,12%,-3,?,7%,-2%,24%
Nc1c2c(nc3sc4c(c13)CCCC4)CCCC2,?,-88*,-10%,?,?,?
COc1ccccc1OCCCn1cc(C(=O)c2ccco2)c2ccccc21,18µM*,?,?,-8%,?,-2%
CCOP(=O)(OCC)C(O)c1ccc2c(c1)OCO2 (configuration not stated),6%,0,9%,10%,4%,16%
CN(C)C(=O)Oc1ccc(Cl)c2ccccc12,-1%,-18,?,-1%,-6%,2%
Cn1cc(C(=O)Cc2ccccc2)c2ccccc21,16µM*,-15,-2%,0%,?,0%
C[C@H](CO)N1C[C@H](C)[C@@H](CN(C)Cc2ccc(-c3ccccc3)cc2)Oc2c(NC(=O)c3ccncc3)cccc2C1=O,16µM*,-22,?,-22%,23µM*,?
CCn1c(O)c(C=NCc2cccs2)c(=O)[nH]c1=O,?,16,20%,0%,29µM*,12%
Cc1cc(OCC(=O)N[C@H](C(=O)O)c2ccccc2)c2c3c(c(=O)oc2c1)CCC3,-4%,4,1%,11%,-6%,5%
CCN(CC)P(=O)(c1nccn1C)N(CC)CC,9%,14,6%,10%,1%,5%
CN1C(=O)N(C)C(=O)C(NS(=O)(=O)c2ccc(N)cc2)(c2ccccc2)C1=O,-1%,21,/,12%,-4%,10%
O=[N+]([O-])c1ccc2c(c1)C(c1ccccc1)=NCCN2,-10%,-15,-27%,-19%,-27%,-21%
C=C(C)[C@@H]1CC[C@]2(C(=O)O)CC[C@]3(C)[C@H](CC[C@@H]4[C@@]5(C)CC[C@H](O)C(C)(C)[C@@H]5CC[C@]43C)[C@@H]12,5.8µM*,60,-13%,2%,3.7µM*,19%
O=c1[nH]c(=S)n(-c2ccccc2)c(O)c1/C=N/N1CCOCC1,-4%,2,9%,4%,20%,5%

# Source: PubChem (National Center for Advancing Translational Sciences (NCATS))
